Assay outcomes from PubChem.
Compounds with a hit are over-represented: about 10% of the library has one in this group of screens.
HEK293 tox: kills HEK 293 cells | HEK 293 viability, ATP luminescence (CellTiter-Glo), 48-72 h | Potency, µM (series often up to 115 µM), actives largely listed as inhibitors | actives 6.6% (n = 94,000) | AID 1345083; also: nearly all actives have a fitted effect of over 60% in size
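250 HEK 293 cells/well; compound by pintool; incubated 48 or 72 hr at 37 degree Celsius; CellTiter-Glo added, 10 min RT, luminescence imaged.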
3T3 cytotox: kills NIH 3T3 cells; NIH 3T3 viability, CellTiter-Glo ATP luminescence, 48-72 h; Potency, µM (series often up to 96.7 µM), actives largely listed as inhibitors; actives 4.3% (n = 94,000); AID 1345082; also: nearly all actives have a fitted effect of over 55% in size
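Mouse fibroblast NIH 3T3 cells, 400 per well, received compound via pintool and were incubated for 48 or 72 hr prior to CellTiter-Glo ATP luminescence measurement.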
FLuc inh: Photinus pyralis luciferase inhibition | P08659 | purified P. pyralis luciferase, luminescence, biochemical | Potency, µM (titrated, usually from 115 µM), usual class: inhibitors | actives 2.5% (n = 76,000) | AID 1347043; also: nearly all actives have a fitted effect of over 65% in size
Target sequence (P08659 whole entry, looked up): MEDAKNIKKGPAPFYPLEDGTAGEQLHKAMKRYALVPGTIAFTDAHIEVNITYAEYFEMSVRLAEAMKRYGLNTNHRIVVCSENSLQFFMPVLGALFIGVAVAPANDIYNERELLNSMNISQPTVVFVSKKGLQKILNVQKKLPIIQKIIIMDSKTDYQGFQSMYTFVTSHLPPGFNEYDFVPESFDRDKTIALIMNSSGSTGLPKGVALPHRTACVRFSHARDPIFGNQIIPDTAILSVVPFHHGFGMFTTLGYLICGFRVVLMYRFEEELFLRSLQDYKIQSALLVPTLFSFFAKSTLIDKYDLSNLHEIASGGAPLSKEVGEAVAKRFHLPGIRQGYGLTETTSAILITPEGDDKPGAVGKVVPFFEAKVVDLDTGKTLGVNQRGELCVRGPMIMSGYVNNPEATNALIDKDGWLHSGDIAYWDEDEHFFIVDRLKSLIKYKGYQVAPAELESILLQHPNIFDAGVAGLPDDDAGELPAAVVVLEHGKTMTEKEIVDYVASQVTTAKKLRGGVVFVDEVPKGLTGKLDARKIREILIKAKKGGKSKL
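FLuc 10nM, D-luciferin 10uM, ATP 10uM, Mg acetate 10mM, Tris acetate pH 7.5, Tween/BSA; cpd qHTS; enzyme added last; CCD luminescence.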
hNpr1 antagonist: blocks ANP-stimulated signaling of human Npr1 receptor; HEK293 hNpr1 GloSensor cGMP, ANP-stimulated luminescence; Potency, µM (highest dose often 46.3 µM), usual class: inhibitors; actives 1.6% (n = 76,000); AID 1347048; calls by dose curve; also: nearly all actives have a fitted effect of over 60% in size
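Compound pre-incubated 30 min at room temperature on GloSensor-loaded HEK293 cells stably carrying hNpr1 and the pGS-40F cGMP biosensor. Stimulation uses hNppA at 0.1 nM final; luminescence is taken at baseline and 20 min post-agonist.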
GPT2 inh: inhibitors of human GPT2 alanine aminotransferase. Q8TD30. Recombinant GPT2, coupled pyruvate oxidase/HRP Amplex Red fluorescence. Potency, µM (series often up to 57.7 µM), actives largely listed as inhibitors. actives 0.25% (n = 100,000); also: nearly all actives have a fitted effect of over 60% in size
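Inhibition is scored from Amplex Red fluorescence generated when pyruvate oxidase and HRP act on pyruvate released by GPT2. Reactions contain 10ng/uL enzyme, 250uM a-KG and 2mM L-alanine and run 30 min at room temperature.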
Of the large screens only hits and unclear results are named; the others gave an inactive call. Unless noted, calls follow the shape of the dose curve; as a rule, active = well fitted curve in the direction sought with a large enough effect; inconclusive = small, poorly fitted or top-dose-only effect, or another doubt; inactive = no such curve, though single readings can be large; an effect the other way counts as inactive or inconclusive.

COc1ccc(Nc2cnc3ccc(-c4ccc(OC)nc4)nn23)cn1	HEK293 tox inconclusive, 3T3 cytotox inconclusive, GPT2 inh inconclusive
CCN1c2cc(C(=O)Nc3cccc(C(F)(F)F)c3)ccc2C(=O)N2CCCCC21 (centres undefined)	HEK293 tox 28µM, 3T3 cytotox inconclusive
O=C(c1ccc(Cl)cc1)N1CCC2(C1)C(=O)N(c1ccccc1)c1ccccc12 (centres undefined)	HEK293 tox inconclusive, 3T3 cytotox inconclusive (no result: FLuc inh, hNpr1 antagonist)
CC(C)C[C@@H]1N[C@H](C(=O)N2CCCC2)Cc2cn(Cc3ccccn3)c3cccc1c23	HEK293 tox 112µM, 3T3 cytotox inconclusive
c1ccc(-c2nc(-c3ccc(OC4CNC4)cc3)no2)cc1	HEK293 tox inconclusive, 3T3 cytotox 16µM, FLuc inh 4µM, hNpr1 antagonist inconclusive
CCOCCNC(=O)C1CCCCN1Cc1ccc(-c2cccs2)cc1 (centres undefined)	HEK293 tox inconclusive, 3T3 cytotox 40µM (no result: FLuc inh, hNpr1 antagonist)
COC1CN(c2cccc(F)c2)C12CCN(C(=O)NC1CCCCC1)CC2 (centres undefined)	HEK293 tox 44.7µM, 3T3 cytotox inconclusive
Cc1ccc([S+](=O)([O-])N2CCN(Cc3ccccc3-c3ccccc3F)CC2)cc1	HEK293 tox inconclusive, 3T3 cytotox inconclusive (no result: FLuc inh, hNpr1 antagonist)
CCS(=O)(=O)N1CCC(c2noc(COc3ccc(F)cc3)n2)C1 (centres undefined)	HEK293 tox inconclusive
Cc1cccc(NC(=O)N2CC(Oc3cccc(-c4nc(C)no4)c3)C2)c1	HEK293 tox inconclusive, 3T3 cytotox inconclusive (no result: FLuc inh, hNpr1 antagonist)
O=C(NC1CCN(c2ccc3nnc(-c4ccccc4)n3n2)CC1)c1ccc(Cl)nc1	none (no result: FLuc inh, hNpr1 antagonist, GPT2 inh)
O=C(C1CCCN1C(=O)C1CCCC1)N1CCC(c2nc3ccncc3[nH]2)C1 (centres undefined)	none (no result: FLuc inh, hNpr1 antagonist)
COc1cccc(CNC(=O)c2nn(C)c3nc(-c4ccccc4OC)ccc23)c1	none (no result: FLuc inh, hNpr1 antagonist)
Cc1ccc(C2Cn3nnc(C(=O)N4CCC(C(=O)Nc5cccc(Cl)c5)CC4)c3CO2)cc1 (centres undefined)	HEK293 tox 40µM, 3T3 cytotox inconclusive, FLuc inh 28µM
CC1(C(=O)O)CCCC2(C)C3CCC4CC3(CCC12)CC4(O)CO (centres undefined)	none (no result: HEK293 tox, 3T3 cytotox, FLuc inh, hNpr1 antagonist)
CC(C)(C)CN1CCOC[C@H]1c1ncc(-c2ccc(Cl)s2)[nH]1	HEK293 tox 79µM, 3T3 cytotox inconclusive
O=C1Cc2c(-c3ccccc3)n[nH]c2CN1CC1CCOCC1	3T3 cytotox 50µM
COc1cccc([S+](=O)([O-])N2CCCC(C(=O)N3CCC(c4nc5ncccc5[nH]4)C3)C2)c1 (centres undefined)	HEK293 tox inconclusive (no result: FLuc inh, hNpr1 antagonist)
CCOc1cc(=O)n2c(c1C(=O)NCc1ccccn1)CCCCC2	3T3 cytotox inconclusive
COc1cccc(-c2ccc(C(=O)N3CCC(N[S+](=O)([O-])c4ccc(C)cc4)CC3)cc2)c1	HEK293 tox 11.2µM, 3T3 cytotox inconclusive (no result: FLuc inh, hNpr1 antagonist)
Cn1cc(-c2cnc3[nH]cc(CC(=O)NCc4cccc(F)c4)c3c2)cn1	HEK293 tox inconclusive, 3T3 cytotox 25µM
C[C@@H](NC(=O)N1CCOC[C@H]1c1ncc(-c2ccc(Cl)cc2)[nH]1)c1ccccc1	HEK293 tox inconclusive, 3T3 cytotox 100µM
O=C(CCCc1ccccc1)N1CCCCCC1c1nc(C2CC2)no1 (centres undefined)	HEK293 tox 50.1µM, 3T3 cytotox inconclusive
CC1=C[C@@H](CC#N)[C@H](C(C)C)C[C@H]1CC(=O)N(C)Cc1cccnc1	HEK293 tox inconclusive
COc1cccc(OCc2nc3c(n2Cc2ccccc2)C(=O)N(CCOc2ccccc2)CCN3)c1	HEK293 tox 32µM, 3T3 cytotox 20µM, hNpr1 antagonist inconclusive, GPT2 inh inconclusive
CN(C)c1cccc(Oc2nnnn2[C@H]2CO[C@H]3[C@@H]2OC[C@@H]3NC(=S)Nc2cccc(C#N)c2)c1	HEK293 tox 45µM, 3T3 cytotox inconclusive
COCC(=O)NC1CCN(c2nccc(Nc3ccc(C)cc3)n2)CC1	HEK293 tox inconclusive, 3T3 cytotox 35µM (no result: FLuc inh, hNpr1 antagonist)
Cc1nn(-c2ccccc2)c2c1C(C(C)C)N(C1CCCN(C(=O)c3ccc(F)cc3)C1)C2=O (centres undefined)	HEK293 tox 28.2µM, 3T3 cytotox inconclusive (no result: FLuc inh, hNpr1 antagonist, GPT2 inh)
COc1cc2c(CCNC(C)=O)c[nH]c2cc1Cl	none (no result: HEK293 tox, 3T3 cytotox, FLuc inh, hNpr1 antagonist)
CCn1cc(-c2cc3c(cn2)CN(CCc2ccccc2)CCN3)cn1	HEK293 tox inconclusive, 3T3 cytotox inconclusive
CCOc1cc2c(cn1)NCCN(Cc1ccccc1OC)C2	HEK293 tox inconclusive, 3T3 cytotox inconclusive
O=C(c1c(F)cccc1Cl)N1CCC(n2cnnc2C2CC2)CC1	none (no result: FLuc inh, hNpr1 antagonist)
Cn1nccc1CN1CCC2(COc3ccccc3C(=O)N2)C1 (centres undefined)	HEK293 tox 89µM, 3T3 cytotox inconclusive
Cc1cc(=O)n(CC(=O)Nc2c(C)cccc2C)c(N(C)Cc2ccccc2)n1	3T3 cytotox inconclusive
COc1cccc(-c2cn3cc(C(=O)NCc4cccc(Cl)c4)nc3s2)c1	HEK293 tox inconclusive, 3T3 cytotox inconclusive (no result: FLuc inh, hNpr1 antagonist)
CN1CC2(CCN(S(=O)(=O)c3ccc(C#N)cc3)CC2)CC1C(=O)N1CCOCC1 (centres undefined)	none
COCCOC1CCOC2(CCN(C(=O)CCCc3ccccc3)CC2)C1 (centres undefined)	HEK293 tox inconclusive, FLuc inh 28.2µM
O=C(Nc1cccc(Cl)c1)c1nc2cccnc2n(Cc2ccccc2)c1=O	HEK293 tox inconclusive (no result: FLuc inh, hNpr1 antagonist)
C#CCNC[C@@H]1C=C(C)[C@H](Cc2nnc(-c3ccccc3F)o2)C[C@H]1C(C)C	HEK293 tox 71µM, 3T3 cytotox inconclusive
COC(=O)C1=C(C)N=C2SC=C(CC(=O)N(C)Cc3ccco3)N2C1c1cccc(Cl)c1 (centres undefined)	HEK293 tox 25µM, 3T3 cytotox inconclusive, hNpr1 antagonist inconclusive
COc1ccc(CN2Cc3cc(NC(=O)c4ccc(Cl)cc4)ccc3OC(C)C2=O)c(OC)c1 (centres undefined)	HEK293 tox inconclusive, 3T3 cytotox inconclusive
O=C(NCc1cccc(Cl)c1)c1nc2cccnc2n(CCc2ccccc2)c1=O	HEK293 tox 35µM, 3T3 cytotox inconclusive (no result: FLuc inh, hNpr1 antagonist)
